Data reported in PubChem BioAssay AID1159580 (chemical genetic matrix, 2015).
Screen size: about 5,500 compounds; about 2,000 (36%) were called active. Another 18% or so got no clear call; they are omitted. Cut-off read from the data, not from the text of the source: active = normalized growth mostly below about 0.91 (no sharp cut-off); inconclusive = no clear call, values can overlap the other calls; inactive = mostly above about 0.92. This is one part of the list.

Experiment: chemical genetic growth profiling, strain panel (AID 1159580);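 note: tested at 20 µM; growth read once vehicle control cultures reached saturation at 30 °C; 1 = growth at the plate median or of vehicle wells; lower values mean less growth of the strain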
Conditions: S. cerevisiae deletion strains, growth OD

Measured: normalized growth

CC(=O)NCCCCCC(=O)O
inactive: locus YAL013W, strain DEP1, stronger effect = lower value 1.01 | locus YAL021C, strain ccr4, stronger effect = lower value 1.01 | locus YAL026C, strain drs2, stronger effect = lower value 0.978 | locus YAL030W, strain snc1, stronger effect = lower value 0.99 | locus YBL061C, strain skt5, stronger effect = lower value 0.99 | locus YBR009C, strain hhf1, stronger effect = lower value 0.979 | locus YBR021W, strain FUR4, stronger effect = lower value 1.02 | locus YBR023C, strain chs3, stronger effect = lower value 0.984 | locus YBR171W, strain sec66, stronger effect = lower value 0.999 | locus YBR229C, strain ROT2, stronger effect = lower value 1.01 | locus YBR231C, strain swc5, stronger effect = lower value 0.998 | locus YBR279W, strain paf1, stronger effect = lower value 0.998 | locus YCL011C, strain gbp2, stronger effect = lower value 0.968 | locus YCL016C, strain dcc1, stronger effect = lower value 1 | locus YCL029C, strain bik1, stronger effect = lower value 0.988 | locus YCL061C, strain MRC1, stronger effect = lower value 1 | locus YCL069W, strain vba3, stronger effect = lower value 0.979 | locus YCR088W, strain abp1, stronger effect = lower value 0.99 | locus YDL005C, strain med2, stronger effect = lower value 0.984 | locus YDL035C, strain GPR1, stronger effect = lower value 1.02 | locus YDL040C, strain nat1, stronger effect = lower value 0.995 | locus YDL074C, strain BRE1, stronger effect = lower value 1.04 | locus YDL101C, strain DUN1, stronger effect = lower value 1.02 | locus YDL134C, strain PPH21, stronger effect = lower value 1 | locus YDL185W, strain tfp1, stronger effect = lower value 0.985 | locus YDL192W, strain arf1, stronger effect = lower value 0.988 | locus YDR001C, strain nth1, stronger effect = lower value 0.987 | locus YDR069C, strain doa4, stronger effect = lower value 0.993 | locus YDR101C, strain arx1, stronger effect = lower value 0.986 | locus YDR137W, strain rgp1, stronger effect = lower value 1.01 | locus YDR159W, strain sac3, stronger effect = lower value 0.976 | locus YDR162C, strain NBP2, stronger effect = lower value 1.01 | locus YDR195W, strain ref2 0.982 | locus YDR297W, strain sur2, stronger effect = lower value 0.993 | locus YDR318W, strain mcm21, stronger effect = lower value 0.992 | locus YDR334W, strain swr1, stronger effect = lower value 0.979 | locus YDR335W, strain msn5, stronger effect = lower value 1 | locus YDR388W, stronger effect = lower value 0.97 | locus YDR392W, strain spt3, stronger effect = lower value 0.891 | locus YDR502C, strain sam2, stronger effect = lower value 0.98 | locus YEL003W, strain gim4, stronger effect = lower value 0.969 | locus YEL037C, strain rad23, stronger effect = lower value 0.972 | locus YEL061C, strain CIN8 (second series), stronger effect = lower value 0.977 | locus YEL061C, strain CIN8, stronger effect = lower value 1.01 | locus YER015W, strain faa2, stronger effect = lower value 1 | locus YER016W, strain bim1, stronger effect = lower value 0.997 | locus YER110C, stronger effect = lower value 0.986 | locus YER111C, strain swi4, stronger effect = lower value 0.967 | locus YER155C, strain BEM2 (second series), stronger effect = lower value 1.01 | locus YER155C, strain BEM2, stronger effect = lower value 1.01 | locus YER167W, strain BCK2, stronger effect = lower value 1 | locus YFR010W, strain ubp6, stronger effect = lower value 0.983 | locus YGL078C, strain dbp3, stronger effect = lower value 0.974 | locus YGL086W, strain mad1, stronger effect = lower value 1 | locus YGL167C, strain pmr1, stronger effect = lower value 0.969 | locus YGL173C, strain kem1, stronger effect = lower value 0.99 | locus YGL227W, strain vid30, stronger effect = lower value 0.97 | locus YGL240W, strain doc1, stronger effect = lower value 0.993 | locus YGL248W, strain PDE1, stronger effect = lower value 1.03 | locus YGL253W, strain hxk2, stronger effect = lower value 0.991 | locus YGR135W, strain pre9, stronger effect = lower value 0.979 | locus YGR229C, strain SMI1, stronger effect = lower value 1.01 | locus YGR252W, strain gcn5, stronger effect = lower value 0.954 | locus YHR013C, strain ard1, stronger effect = lower value 0.946 | locus YHR027C, strain rpn1, stronger effect = lower value 1.01 | locus YHR030C, strain SLT2, stronger effect = lower value 1.01 | locus YHR079C, strain IRE1 (second series), stronger effect = lower value 0.992 | locus YHR094C, strain hxt1, stronger effect = lower value 0.984 | locus YHR129C, strain ARP1, stronger effect = lower value 1.01 | locus YHR142W, strain chs7, stronger effect = lower value 1.02 | locus YHR200W, strain rpn10, stronger effect = lower value 0.994 | locus YIL066C, strain RNR3, stronger effect = lower value 1.03 | locus YIL073C, strain SPO22, stronger effect = lower value 0.979 | locus YIL125W, strain kgd1, stronger effect = lower value 0.981 | locus YIR030C, strain dcg1, stronger effect = lower value 0.998 | locus YJL092W, strain hpr5, stronger effect = lower value 0.99 | locus YJL095W, strain BCK1 (second series), stronger effect = lower value 1.01 | locus YJL095W, strain BCK1, stronger effect = lower value 1.03 | locus YJL115W, strain asf1, stronger effect = lower value 0.98 | locus YJL129C, strain trk1, stronger effect = lower value 1 | locus YJL134W, strain LCB3, stronger effect = lower value 1.01 | locus YJL154C, strain vps35, stronger effect = lower value 0.978 | locus YJL164C, strain tpk1, stronger effect = lower value 1.02 | locus YJL166W, strain qcr8, stronger effect = lower value 1.01 | locus YJL168C, strain set2, stronger effect = lower value 0.986 | locus YJL187C, strain SWE1 (second series), stronger effect = lower value 1.03
